In assay [1] the test system is MILI (PIWIL2) piRISC loaded with L1MC piRNA (26 nt). Kind of assay: pre-steady-state target cleavage rate (min^-1); guide: L1MC piRNA 5'p-UAACUAAAUACUAUGCAAGCUGUAGG; higher = faster piRNA-guided slicing of the target. Particulars: auxiliary factor: 500 nM mouse GTSF1. The gist of the method:
(§1)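 In this Cleave-'n-Seq assay, uncleaved targets were sequenced and normalised to depth and to weakly complementary targets. They came from a transcribed, DNA-blocked target RNA library […] mixed with 1 nM active affinity-purified piRISC carrying one synthetic guide, with or without 500 nM GTSF1 partner protein, in HEPES–potassium acetate buffer at 33 °C for 0–8 or 0–960 min. After three trials were pooled and k3 was capped at 0.0001 min^-1, the pre-steady-state cleavage rate was obtained from a burst-and-steady-state fit.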

The test system of assay [2] is EfPiwi piRISC loaded with L1MC piRNA (26 nt). The assay can be described thus: pre-steady-state target cleavage rate (min^-1); auxiliary factor: 500 nM Ephydatia muelleri Gtsf1; guide: L1MC piRNA 5'p-UAACUAAAUACUAUGCAAGCUGUAGG; MIWI and MILI are mouse PIWI proteins and EfPiwi is from a freshwater sponge; tags in brackets are library labels; higher = faster piRNA-guided slicing of the target. The essentials: as §1

± gives the standard deviation.

As to UCCUCCUACAGCUUGCAUAGUUUUUACAAA, the results for the “pre-steady-state target cleavage rate” value in assay [1] and in assay [2] were 0.0506 ± 0.013 and 0.00552 ± 0.0037, respectively.
UCCUGGUACAGCUUGCUUAGUAUUUAGAAA: the entries for the “pre-steady-state target cleavage rate” value in assay [1] and in assay [2] were 0.0808 ± 0.021 and 0.00224 ± 0.002, respectively.
For UCCUCCUACAGCUUGCAUUGUAUUUACAAA, the results for the “pre-steady-state target cleavage rate” value in assay [1] and in assay [2] were 0.0269 ± 0.0098 and 0.00314 ± 0.003, respectively.
The like results for UCCUGGAACAGCUUGCAUAGUAUUUUCAUA were, in that order, 0.0434 ± 0.013 and 0.00388 ± 0.002.
Turning to UCCUGGAACAGCUUGCAUAGUAUAAAGAAA, the “pre-steady-state target cleavage rate” value in assay [1] amounted to 0.0192 ± 0.0088; in assay [2], 0.00217 ± 0.0021.
Take UCCUCCUACAGCUUGCAUAGUAUUUAGAUUA: the “pre-steady-state target cleavage rate” value is 0.122 ± 0.022 in assay [1] and 0.0103 ± 0.0044 in assay [2].
For UCCUGGAACAGCAAGCAUAGUAUUUAGAAA the same measures were 0.162 ± 0.025 and 0.00309 ± 0.002.
For UCCUCCAACAGCUUGCAUAGUAUUUAGAAA the same measures were 0.147 ± 0.023 and 0.00461 ± 0.0019.
In the case of UCCUGCUACAGCUUGCAUAGUAAUAAGUUA, the “pre-steady-state target cleavage rate” value in assay [1] was 0.238 ± 0.03; in assay [2], 0.0044 ± 0.002.
The like results for UCCUGGAUGAGCUAGCAUAGUAUUUAGAAA were, in that order, 0.209 ± 0.049 and 0.00297 ± 0.0019.
For the sequence UCCUGGAACAGCUAGCAUACUAUUUAGUUA, the “pre-steady-state target cleavage rate” value stood at 0.0692 ± 0.011 in assay [1] and 0.0045 ± 0.0019 in assay [2].
Regarding UCCUGGAACAGCUUGCAUACUAAUUAGUUA, the “pre-steady-state target cleavage rate” value came to 0.0355 ± 0.0087 in assay [1] and 0.00305 ± 0.0029 in assay [2].
Turning to UCCUCCUACAGCAUGCAUAGUAUUUACAAA, the “pre-steady-state target cleavage rate” value came to 0.205 ± 0.037 in assay [1] and 0.00397 ± 0.0026 in assay [2].
In the case of UCCUGGUACUGCUUGCAUAGUAUUUAGAAA, the “pre-steady-state target cleavage rate” value in assay [1] was 0.0143 ± 0.0067; in assay [2] it was 0.00409 ± 0.0019.
UCCUGCUUGAGCUUGCAUAGUAUUUAGAAA: the “pre-steady-state target cleavage rate” value turned out to be 0.148 ± 0.027 in assay [1] and 0.00479 ± 0.0016 in assay [2].
Turning to UCCUGGAUGAGCUUGCAUAGCAUUUAGUUA, the results for the “pre-steady-state target cleavage rate” value in assay [1] and in assay [2] were 0.0853 ± 0.016 and 0.0029 ± 0.0019, respectively.
Regarding UCCUGGAUGUGCUUCCAAAGUAUUUAGUUA, the “pre-steady-state target cleavage rate” value in assay [1] is 0.0214 ± 0.0068; in assay [2], 0.00463 ± 0.0046.
With UCCUGGAACACCUAGCAUAGUAUUUAGUUA, the “pre-steady-state target cleavage rate” value was determined as 0.229 ± 0.032 in assay [1] and 0.00601 ± 0.0036 in assay [2].
Turning to UCCUGCUACAGCUUGGAUACUAUUUAGUUA, the “pre-steady-state target cleavage rate” value turned out to be 0.0884 ± 0.018 in assay [1] and 0.00633 ± 0.0024 in assay [2].
For UCCUCCAACAGCUUGCAUAGUAUUUUCAAA, the “pre-steady-state target cleavage rate” value in assay [1] worked out at 0.0817 ± 0.015; in assay [2] it was 0.00396 ± 0.0027.
In the case of UCCUGGAUGUGCUUGCAUAGUAUUUAUUA, the results for the “pre-steady-state target cleavage rate” value in assay [1] and in assay [2] were 0.00911 ± 0.0051 and 0.00271 ± 0.0022, respectively.
Regarding UCCUGGAAGAGCUUGCAUAGUAUUUACAAA, the “pre-steady-state target cleavage rate” value worked out at 0.0536 ± 0.02 in assay [1] and 0.00396 ± 0.0018 in assay [2].
For the sequence UCCUCCUACAGCUUGCUUAGUAUUUAGAAA, the “pre-steady-state target cleavage rate” value was 0.091 ± 0.018 in assay [1] and 0.00569 ± 0.0027 in assay [2].
For the sequence UCCUGGUACAGCUUGCAAAGUAUUUUGUUA, the “pre-steady-state target cleavage rate” value in assay [1] was determined as 0.0563 ± 0.014; in assay [2], 0.00296 ± 0.0029.
Turning to UCCUCCUACAGCUUGCAUAGUUAUUAGAAA, the figures for the “pre-steady-state target cleavage rate” value in assay [1] and in assay [2] were 0.0109 ± 0.0053 and 0.00348 ± 0.0028, respectively.
Take UCCUCCUACAGCUUGCAAACUAUUUAGUUA: the “pre-steady-state target cleavage rate” value in assay [1] is 0.0393 ± 0.0078; in assay [2], 0.00937 ± 0.0039.
On to UCCUGGAUGUGCUUGACAUAGUAUUUAGUUA, for which the results for the “pre-steady-state target cleavage rate” value in assay [1] and in assay [2] were 0.0338 ± 0.009 and 0.0797 ± 0.03, respectively.
For UCCUGCAACAGCUUGCAUAGUAUUUACAAA, the “pre-steady-state target cleavage rate” value stood at 0.232 ± 0.053 in assay [1] and 0.00305 ± 0.0022 in assay [2].
UCCUGGAAGUCCUUGCAUAGUAUUUAGUAA: the “pre-steady-state target cleavage rate” value in assay [1] amounted to 0.122 ± 0.021; in assay [2], 0.00346 ± 0.0028.
On to UCCUGCUACAGCUUGCAUAGAAUAUAGUUA, for which the “pre-steady-state target cleavage rate” value in assay [1] worked out at 0.0873 ± 0.021; in assay [2], 0.00332 ± 0.0022.
For UCCUGGAACAGCUUGCAUAGUAUUAAGAAA, the “pre-steady-state target cleavage rate” value in assay [1] is 0.154 ± 0.045; in assay [2], 0.00313 ± 0.0019.
For UCCUCCUACACCUUGCAUAGUAUUUAGAUA the same measures were 0.161 ± 0.044 and 0.004 ± 0.0023.
Regarding UCCUGCUUGUGCUUGCAUAGUAUUUAGAAA, the “pre-steady-state target cleavage rate” value in assay [1] was determined as 0.0115 ± 0.0056; in assay [2], 0.00373 ± 0.0022.
The like results for UCCUGCAUGAGCUUGCAUAGUAUUUAGAAA were, in that order, 0.157 ± 0.028 and 0.00569 ± 0.0021.
Consider UCCUGGAUGAGCUUGCAUAGUAUUUAGUCA, for which the “pre-steady-state target cleavage rate” value stood at 0.172 ± 0.015 in assay [1] and 0.00793 ± 0.0032 in assay [2].
For the sequence UCCUGCUACAGCUUGCAUACUAUUUAGAAA, the “pre-steady-state target cleavage rate” value in assay [1] was 0.0482 ± 0.015; in assay [2] it was 0.00298 ± 0.0021.
For UCCUGGAACAGCUUGCAUAGCAUUUAGUUA the same measures were 0.0886 ± 0.013 and 0.00399 ± 0.0015.
With UCCUCCUAGAGCUUGCAUAGUAUUUACAAA, the “pre-steady-state target cleavage rate” value in assay [1] worked out at 0.0915 ± 0.027; in assay [2] it was 0.00252 ± 0.0019.
Consider UCCUCCUAGAGCUUGCAUAGUAUUUAGAAA, for which the “pre-steady-state target cleavage rate” value is 0.069 ± 0.016 in assay [1] and 0.00517 ± 0.0019 in assay [2].
As for UCCUGGAUCAGCUUGCAUAGUAUUUAGCUUA, the results for the “pre-steady-state target cleavage rate” value in assay [1] and in assay [2] were 0.149 ± 0.021 and 0.0068 ± 0.0026, respectively.
Regarding UCCUGCUACAGCUUGCACUAGUAUUUAGUUA, the “pre-steady-state target cleavage rate” value in assay [1] was determined as 0.0609 ± 0.015; in assay [2], 0.00557 ± 0.0023.
With UCCUGGAACAGGAUGCAUAGUAUUUACAAA, the “pre-steady-state target cleavage rate” value in assay [1] amounted to 0.0486 ± 0.017; in assay [2], 0.00226 ± 0.0018.
For the sequence UCCUCCUAGUGCUUGCAUAGUAUUUAGUAA, the “pre-steady-state target cleavage rate” value was found to be 0.114 ± 0.019 in assay [1] and 0.00468 ± 0.002 in assay [2].
In the case of UCCUCCUACAGCUUGCAUUGUAUUUAGAUA, the “pre-steady-state target cleavage rate” value turned out to be 0.119 ± 0.019 in assay [1] and 0.00539 ± 0.0029 in assay [2].
Consider UCCUGGAUGAGGAUGCAUAGUAUUUAGAAA, for which the figures for the “pre-steady-state target cleavage rate” value in assay [1] and in assay [2] were 0.0101 ± 0.0046 and 0.0024 ± 0.0024, respectively.
For UCCUCCUAGAGCUUGCAUACUAUUUAGUUA the same measures were 0.101 ± 0.018 and 0.00855 ± 0.0026.
As to UCCUGGAUCUGCUUGCAUAGUAUUUAGAUA, the “pre-steady-state target cleavage rate” value was 0.0934 ± 0.016 in assay [1] and 0.00401 ± 0.0022 in assay [2].
For UCCUGGAUGUGCUUGCAUAGUAUGUAGUUA the same measures were 0.134 ± 0.026 and 0.00399 ± 0.0022.
In the case of UCCUGGAACACGUUGCAUAGUAUUUAGUAA, the “pre-steady-state target cleavage rate” value was determined as 0.254 ± 0.036 in assay [1] and 0.00365 ± 0.0034 in assay [2].
Turning to UCCUGCUACAGCUUGCAUAGGAUUUAGUUA, the results for the “pre-steady-state target cleavage rate” value in assay [1] and in assay [2] were 0.00856 ± 0.0037 and 0.00356 ± 0.001, respectively.
Turning to UCCUCCUUGUGCUUGCAUAGUAUUUACAAA, the “pre-steady-state target cleavage rate” value in assay [1] turned out to be 0.0181 ± 0.0068; in assay [2], 0.00376 ± 0.0032.
For UCCUGGAUGAGCUUGCAUUGUAUUUAGAUA the same measures were 0.156 ± 0.038 and 0.00248 ± 0.0021.
Consider UCCUGGUUCAGCUUCCAUAGUAUUUAGUUA, for which the entries for the “pre-steady-state target cleavage rate” value in assay [1] and in assay [2] were 0.0301 ± 0.012 and 0.00303 ± 0.0021, respectively.
For UCCUGGAUGAGCUUGCAUAGUAUUUACUAA the same measures were 0.00674 ± 0.0044 and 0.00198 ± 0.002.
On to UCCUGGAUCAGCUUGCUUAGUAUUUAGAAA, for which the “pre-steady-state target cleavage rate” value came out at 0.0821 ± 0.019 in assay [1] and 0.00269 ± 0.0022 in assay [2].

Values taken from the supplement of paper PMC10338343.
